This note sets out measurements from ChEMBL document CHEMBL4513216, “Probing the Open Global Health Chemical Diversity Library for Multistage-Active Starting Points for Next-Generation Antimalarials” (ACS Infect Dis, 2020).

Each structure is given as a SMILES string. Out of some 69,000 compounds screened, about 8,600 (12%) showed an effect of 50% or more. Many of the other results were omitted from the sample, so strong results are more common in it than they were.

In this test the test system is Plasmodium berghei. Put plainly: Screen against P. berghei liver stage (PbLuc), transformed with Luciferase, at 10uM. It is filed as functional, HepG2. To be noted: tested at 10 uM.
For the compound `CCSCC(C)NCc1cc(-c2ccco2)on1` (stereo not drawn), the INHIBITION came out at 13.7%.

On to `COC(=O)CC1CCCCN1CC(=O)Nc1ccc(F)cc1Cl` (stereo not drawn), for which the INHIBITION is reported as 62.4%. For the compound `CC(Nc1nc(-c2ccncc2)nc2c1CCNC2)c1ccccc1` (stereo not drawn), the INHIBITION is recorded as 46.3%.

For the compound `CCCOc1cc(CNC(=O)Nc2ccc(C)cc2)ccn1`, the INHIBITION came out at -14.5%. `N#Cc1ccc(N2CCC3(CC2)COCCN3Cc2cccnc2)cc1`: the INHIBITION is -6.46%.

On to `Cc1ccc2nc(C)c(C)c(C(=O)N[C@H]3COC[C@@H]3N3CCCC3)c2c1`, for which the INHIBITION is given as 59.1%. Next, `CS(=O)(=O)Cc1nc(CN2CCC(C(F)(F)F)CC2)cs1`: 52.2%; `Cn1cc(CN2CCCN(C(=O)c3cc[nH]n3)CC2)cn1`: 23.2%.

Take `Fc1ccc(C2(CNCC(F)F)CCOC2)cc1` (stereo not drawn): the INHIBITION is reported as 22.5%. On to `COC1C[C@@H]2CN(C(=O)c3cc4ccc(F)cc4[nH]3)C[C@@H]2C1` (stereo partly drawn), for which the INHIBITION turned out to be -36.1%. As for `Cc1nc(C2CCCNC2)nc2c1CCCN2Cc1ccccn1` (stereo not drawn), the INHIBITION turned out to be 11.8%. With `Cc1nn(C)c2c(NCc3ccc(F)cc3)nc(C3CC3)nc12`, the INHIBITION turned out to be 56.9%. Turning to `COC(=O)N1C[C@@H]2CC[C@H]1CN(Cc1cscn1)C2`, the INHIBITION is -14.8%. As for `O=C(Nc1ccnn1Cc1ccccc1Cl)C1CCS(=O)(=O)C1` (stereo not drawn), the INHIBITION came to -4.12%.

As for `O=C1NCCN1C1CCCN(Cc2coc(-c3ccc(F)cc3)n2)C1` (stereo not drawn), the INHIBITION was 75.2%. For `CCC1=N[C@@]2(CC[C@@H]3CN(CC(=O)N(C)C)C[C@@H]32)C(=O)N1CC(C)C`, the INHIBITION was found to be 29%.

As to `COc1c(C2CCCN2Cc2csc(C(C)C)n2)c(C)nn1C` (stereo not drawn), the INHIBITION worked out at 20.1%. As to `CN1CCCC(CCC(=O)N2CCc3[nH]c(-c4ccccc4)nc3C2)C1` (stereo not drawn), the INHIBITION was 23%. Turning to `CN(C)c1cnn(CC(=O)N2CCN(c3ccccc3)CC2)c(=O)c1`, the INHIBITION is recorded as 53.7%.

As to `N#Cc1ccc(CN2CCN(c3ccncc3Cl)CC2=O)cc1`, the INHIBITION is 24.5%. `COCCNC(=O)CCNc1cc(C)nc(-c2ccncc2)n1`: the INHIBITION came out at 24%.

In the case of `CCOc1ncccc1NC(=O)NC1CCN(c2ncccn2)CC1`, the INHIBITION is reported as -19.9%. For `Cn1ccnc1-c1cn(CCc2nnc(N)s2)nn1`, the INHIBITION was 40.2%. As for `CC(C)N(Cc1cccnc1)C(=O)CSc1ccc(C#N)cc1`, the figure is 2.82%; as for `Cc1ccncc1-n1cc(CCO)cn1`, 0.546%. For `O=C(c1ccco1)N1CCOCC2(CCN(C3CCOCC3)C2)C1` (stereo not drawn), the INHIBITION is given as 8.69%. On to `CC(=O)N(Cc1ncc(C)o1)C1CCN(Cc2ccc(F)c(F)c2)C1` (stereo not drawn), for which the INHIBITION is reported as 68.9%. As for `COC(=O)c1ccc(NC(C)c2ccc3c(c2)CCC(=O)N3)nn1` (stereo not drawn), the INHIBITION was determined as 19.7%.

As to `CC(=O)N1CCCn2nc(CNS(=O)(=O)N3CCC(C)CC3)cc2C1`, the INHIBITION was found to be 15.7%. For `O=C(NCc1ncc(-c2ccccc2)o1)NC1CCC(O)CC1` (stereo not drawn), the INHIBITION is 61.9%.

With `O=C(c1ccccc1-c1ccccc1)N1CCOC2(CNCCOC2)C1` (stereo not drawn), the INHIBITION is on record as -16.5%. As for `Cc1cc(CNC2CCc3nc(C(C)C)nn3C2)on1` (stereo not drawn), the figure is 11.3%; as for `CN1CCCN(C(=O)c2cc(-c3cc[nH]n3)n3ccccc23)CC1`, 47.5%. Consider `CC(C)N1CCc2c(c(COc3cccnc3)nn2CC2CC2)C1`, for which the INHIBITION is reported as 12.7%.

As for `Cc1ccc(-c2c[nH]c([C@@H]3COCCN3Cc3ncc[nH]3)n2)cc1`, the INHIBITION is on record as 46.6%. For `Cc1nc2cc(C3CCN(Cc4ccccc4F)C3)nn2c(O)c1C` (stereo not drawn), the INHIBITION is 61.7%. For `c1cncc(NCCNC2CCCNC2)c1` (stereo not drawn), the INHIBITION is recorded as 4.95%.

Consider `O=C(NCCO)Nc1cnc2cc(Cl)ccc2c1O`, for which the INHIBITION is listed as 24.4%. With `O=C([C@H]1COC[C@H]2CN(C3CCCC3)C[C@H]21)N1CCOCC1`, the INHIBITION was determined as 74.7%. For the compound `COc1cccc(OC)c1CN1CC(=O)N(c2ccc(C)cc2)CC1C` (stereo not drawn), the INHIBITION is given as 76.8%. Regarding `O=C(NCC1Cn2nnc(-c3ccoc3)c2CO1)c1ccc[nH]1` (stereo not drawn), the INHIBITION turned out to be 27.4%. `Cc1nnc(C(C)NCC2(c3ccc(F)cc3)CCCCC2)o1` (stereo not drawn): the INHIBITION was found to be -14.6%.

For the compound `Cc1ccc(CN2CCC3(CC2)CCN(C(=O)c2cccnc2)C3)o1`, the INHIBITION was determined as 34%. Next, `COc1cc(C)nc(N2CCN(C(=O)c3cccc(C#N)c3)CC2)n1`: 8.64%. Next, `O=C(O)c1c(-c2cccnc2)ncc2c1CCN(CC1CCOC1)C2` (stereo not drawn): -21.1%. On to `OC1(CNc2ccc(F)cc2)CCNCC1`, for which the INHIBITION was 6.29%. Regarding `C/N=C1\c2cc3cc(OC)ccc3n2CCN1C`, the INHIBITION is on record as -6.09%.

As to `CN(C)CCNC(=O)[C@H]1C[C@H]2CN(C(=O)NC3CCCC3)C[C@@H]1O2`, the INHIBITION was determined as 6.83%. As for `O=C(Nc1ccccc1Cn1cccn1)N1CCC(N2CCCC2)C1` (stereo not drawn), the figure is 5.42%; as for `CC1CN(Cc2cccc(CNC3CCCC3)c2)CCO1` (stereo not drawn), 37.4%; as for `O=C(Cc1ccccn1)N1CCc2ncnc(N3CCCC3)c2CC1`, -10.3%. Regarding `Cc1cnn(Cc2cc(F)ccc2F)c1NC(=O)C1COCCO1` (stereo not drawn), the INHIBITION is 2.01%.

Take `O=C1NCCN1C1CCN(Cc2ccccn2)CC1`: the INHIBITION is given as -14.2%.
